The entries come from a sample that favours hits as a whole.
CD40 NFkB inh = CD40 pathway inhibition in BL2 cells | BL2 NF-kB luciferase reporter, CD40L-induced, 4 h | inhibition, % at 10 µM | 83,000 tested, 0.94% active | AID 1053188;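 active = mean inhibition of at least 50% with a set share of replicates also reaching that level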;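 note: 0% = neutral control wells and 100% = IKK inhibitor VII at 50 µM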
* = called active by the depositor; [ ] = another dose, or the depositor's remark.

SMILES	CD40 NFkB inh
CCOC(=O)N(C)C[C@@H]1OCc2ccccc2-c2ccccc2C(=O)N([C@@H](C)CO)C[C@H]1C	4
Cc1ccccc1S(=O)(=O)N1[C@H](C#N)[C@H](c2ccc(C#CC3CCCCC3)cc2)[C@H]1CO	48*
COc1cc(/C=C/c2ccc(OC)cc2OC)cc(OC)c1	-22[25 µM]
CN1c2ccc(-c3cccc(F)c3)cc2[C@@H]2[C@@H](CCN2C(=O)C2CC2)[C@@H]1CO	20
Cc1ccc(S(=O)(=O)N2[C@@H]3CNC[C@H]2C3c2ccc(-c3cccc(C)c3)cc2)cc1 (stereo not given in full)	1[25 µM]
CN1[C@@H]2CN(S(C)(=O)=O)C[C@H]1C2c1ccc(-c2ccc(F)cc2)cc1 (stereo not given in full)	-2
COc1ccccc1S(=O)(=O)N1CC[C@H]2[C@H](CO)Nc3ccc(-c4ccccc4F)cc3[C@H]21	-35[25 µM]
CSc1nsc(SC)c1C(=O)OCC(F)(F)F	-17
O=C(CCN1CCCCC1)c1ccc2c(c1)OCCO2	0
CC(=O)N(C(C)=O)c1ncnc2c1c(-c1ccc(Cl)cc1)nn2C(C)(C)C	55*
N#C[C@H]1[C@H](c2ccccc2C2=CCCCC2)[C@H](CO)N1C(=O)c1cccc(F)c1	-12[25 µM]
Cc1cc(NC(=O)c2cc(-c3ccccc3)on2)no1	-49
CC(C)(C)n1ncc2c(=O)n(CC(=O)NCc3ccc(F)cc3)cnc21	7
CC(=NNc1nc2ccccc2s1)c1ncccn1	-13
O=C(Nc1ccc(F)cc1)N1CCC(c2nc3c(nnn3Cc3cccc(Cl)c3)c(=O)[nH]2)CC1	69*
O=S(=O)(NC[C@@H]1[C@@H](c2ccccc2)[C@@H](CO)N1CC1CC1)c1ccccc1	-4[25 µM]
CC1(c2ccc(OC(F)F)cc2)NC(=O)N(CC(=O)Nc2cccnc2Cl)C1=O (stereo not given)	-4
CC(C)NC(=O)N1[C@@H]2CN(CC(F)(F)F)C[C@H]1C2c1ccccc1 (stereo not given in full)	14
CCCCCC(=O)N/N=C/c1ccc([N+](=O)[O-])o1	7
C[C@@H]1CN([C@@H](C)CO)C(=O)c2cc(NS(=O)(=O)c3cccs3)ccc2O[C@@H]1CN(C)Cc1ccc(C(=O)O)cc1	2[25 µM]
COCC(=O)N1[C@@H](C#N)[C@@H](c2ccc(C#Cc3ccccc3F)cc2)[C@@H]1CO	-14[25 µM]
CN(C)C(=O)c1cccc(-c2ccc([C@H]3[C@@H](C#N)N(C(=O)C4CC4)[C@@H]3CO)cc2)c1	0
C[C@@H]1CN([C@H](C)CO)C(=O)c2ccccc2-c2ccccc2CO[C@@H]1CN(C)C(=O)Oc1ccccc1	1
COc1ccc(C#Cc2ccc([C@H]3[C@H]4CN(C(=O)c5ccncc5)CCCCN4[C@H]3CO)cc2)cc1	53*[25 µM]
COc1ccc(C#Cc2ccc([C@@H]3[C@H](CO)N4CCCCN(C)C[C@@H]34)cc2)cc1	-52[25 µM]
SMILES	CD40 NFkB inh
COc1ccccc1C#Cc1ccc([C@H]2[C@@H](C#N)N(C(=O)C3CCC3)[C@@H]2CO)cc1	-7[25 µM]
CS(=O)(=O)N1C[C@@H]2C(c3ccc(-c4ccc(F)cc4)cc3)[C@H](C1)N2CC1CC1 (stereo not given in full)	-1
N#C[C@H]1[C@H](c2ccc(C#Cc3ccccc3F)cc2)[C@@H](CO)N1C(=O)C1CCC1	62*
O=C(C[C@@H]1CC[C@H]2[C@@H](COC[C@H](O)CN2Cc2cc(F)ccc2F)O1)NCc1ccc(Oc2ccccc2)cc1	36[25 µM]
C[C@@H]1CN([C@H](C)CO)C(=O)c2c(c3ccccc3n2C)-c2ccccc2CO[C@@H]1CN(C)C(=O)[C@H](C)c1ccccc1	5
O=C(C1CCCC1)N1CC(=O)N2[C@H](CO)[C@@H](c3ccc(C#Cc4cccc(F)c4)cc3)[C@H]2C1	7
c1ccn2cc(-c3ccc4c(c3)OCCO4)nc2c1	67*
CN1c2ccc(Br)cc2[C@H]2[C@H](CCN2C(=O)C2CCCC2)[C@H]1CO	9
O=C(Cc1cccc([N+](=O)[O-])c1)Nc1ccccc1	-2
O=C(C[C@@H]1C[C@H]2c3cc(NC(=O)NC4CCCCC4)ccc3O[C@H]2[C@@H](CO)O1)NCc1ccncc1	1
O=CNc1cc(-c2ccccc2)cn2c(-c3ccc(F)c(Cl)c3)cnc12	-23
O=C(C[C@@H]1CC[C@@H]2[C@H](COC[C@@H](O)CN2CCC(F)(F)F)O1)NCc1ccc(Oc2ccccc2)cc1	19
CN1CCN(C(=O)C[C@@H]2CC[C@@H]3[C@H](COc4ccc(NC(=O)C5CCCC5)cc4C(=O)N3C)O2)CC1	5
c1ccc(N2CCN(c3nc(NCc4ccco4)c4ccccc4n3)CC2)cc1	29
O=C(Cc1ccccc1)N1CC[C@@H]2[C@H]1c1cc(-c3cccc(F)c3)ccc1N[C@@H]2CO	70*[25 µM]
COC(=O)CCCNc1ncccc1[N+](=O)[O-]	7
Cc1c(C(=O)N2CCCC(C(F)(F)F)C2)oc2ccccc12 (stereo not given)	-22
CCCNC(=O)[C@@H]1[C@@H](CO)[C@@H]2Cn3c(ccc(C4=CCCCC4)c3=O)[C@H]1N2Cc1cocn1	1[25 µM]
O=C(Nc1ccc2c(c1)[C@@H]1C[C@H](CC(=O)N3CCCCC3)O[C@H](CO)[C@@H]1O2)NC1CCCCC1	-2[25 µM]
O=C1c2cccc3cccc(c23)C(=O)N1Cc1cccnc1	4
C[C@H]1CN([C@@H](C)CO)S(=O)(=O)c2ccc(-c3cncnc3)cc2O[C@@H]1CN(C)Cc1ccncc1	-20[25 µM]
CC(C)Cc1ccc(C(C)/C=C2/CCC(CN3CCCCC3)C2=O)cc1 (stereo not given)	66*
Cc1oc(-c2nc3ccccc3n2C)cc1C(=O)c1ccccc1	62*
CN(C)C(=O)c1cccc(-c2ccccc2[C@H]2[C@H](C#N)N(C(=O)C3CCCC3)[C@H]2CO)c1	0
N#C[C@H]1[C@H](c2ccc(C#Cc3ccc(F)cc3)cc2)[C@@H](CO)N1C(=O)C1CCC1	54*[25 µM]
SMILES	CD40 NFkB inh
CS(=O)(=O)N1CC2C(c3ccc(Br)cc3)C(C1)N2CC(F)(F)F (stereo not given)	5
N#Cc1ccc(-c2ccc([C@@H]3[C@@H]4CN(S(=O)(=O)Cc5ccccc5)C[C@H]3N4)cc2)cc1	-7[25 µM]
C[C@H]1CN([C@@H](C)CO)C(=O)c2c(c3ccccc3n2C)-c2ccccc2CO[C@@H]1CN(C)C(=O)Nc1cccc(C(F)(F)F)c1	64*[25 µM]
COc1ccc(-c2ccc(C3[C@H]4CNC[C@@H]3N4C(=O)Nc3ccccc3F)cc2)cc1 (stereo not given in full)	-41
CC(C)[C@H](C)NC(=O)N(C)C[C@H]1OCc2ccccc2-c2c(n(C)c3ccccc23)C(=O)N([C@H](C)CO)C[C@@H]1C	6
O=C1CCCCn2cc(nn2)COC[C@@H](c2ccccc2)N1	5
CCc1csc(N2[C@H](C#N)[C@@H](c3ccc(-c4ccc(F)cc4)cc3)[C@@H]2CO)n1	19
O=C(c1cccnc1)N1C[C@H]2[C@@H](c3ccccc31)[C@@H](CO)N2C(=O)Nc1ccccc1	2
COc1cccc(S(=O)(=O)N[C@@H]2CC[C@H](CC(=O)NC3Cc4ccccc4C3)O[C@H]2CO)c1	-16[25 µM]
CC(C)NC(=O)Nc1ccc2c(c1)CC(=O)N(C)C[C@H](C)[C@H](CN(C)C)O2	-3
O=C(NC1=NCCS1)c1cc2ccccc2o1	63*
C[C@H](CO)N1C[C@H](C)[C@H](CN(C)S(=O)(=O)c2ccc([N+](=O)[O-])cc2)OCc2ccccc2-c2c(n(C)c3ccccc23)C1=O	63*[25 µM]
C[C@@H]1CN([C@@H](C)CO)C(=O)c2ccccc2-c2ccccc2CO[C@@H]1CN(C)Cc1ccc2c(c1)OCO2	18[25 µM]
COc1ccc2c3c([nH]c2c1)[C@@H](CO)N(S(C)(=O)=O)CC31CN(C(=O)Cc2cccnc2)C1	-19[25 µM]

Compound activity deposited in PubChem BioAssay by Broad Institute.
